Results as given in the supplement of paper PMC11417369.
The full ranking holds about 25,000 sequences; the median of “ln(normalized median fluorescence intensity)” is about 7.1, and the highest 2% start at about 10. The sample as a whole holds a higher share of the highest values than the screen did.

Tested on: PfSIP2 AP2 domain 1 (GST-tagged)
Test: gcPBM binding intensity (ln(normalized median fluorescence intensity)); higher = stronger DNA binding
Procedure, shortened: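 GST-fused DNA-binding domains of P. falciparum, expressed in E. coli, were applied at about 25 μg on average for 1 h to an Agilent 4 × 180k array of primer-extended double-stranded 36-bp intergenic genomic probes and negative controls. Binding intensity is the highest Masliner-normalised natural-log median intensity across replicate spots of either probe orientation, measured with Alexa488 anti-GST antibody and a 488 nm scan.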

| Sequence | gcPBM binding intensity (ln) |
| --- | --- |
| TAAATTATAATATGCACACAAAATGTTATATTAAAA [CACACA_site376] | 7.01 |
| AATAAATTCATGATAGTGCAAAAATTATTTTTGTTA | 8.49 |
| TATATATAAATATATGTGCACTTTTTATATTTATAT | 10.6 |
| TTTGTTCTTTTTGAAGTGCACTGAAATATAACAAAA | 10.7 |
| ACCTATTTCAAACACACACACACACCCACAAACATA [CACACA_site977] | 7.62 |
| TATAAGAGGATATATACACACAAAAATATGTACAGT [CACACA_site6885] | 7.07 |
| TATATATATATATAATGTACTTATATTTTTTTGAGG [XGTACX_site2638] | 9.46 |
| TTATACAGATATTTAACACACATTTTATAAAGTGCC [CACACA_site4851] | 6.87 |
| ATCATTCCACTTTTCACACATATCTCTATTTCTATC [CACACA_site4723] | 7.37 |
| TTTTATAAACAGAGGGGTACGGGAAAAAAAAAAAAA [XGTACX_site1480] | 7.11 |
| AAAATGGTTTATAAATGTACATATATTATATATAAC [XGTACX_site7959] | 7.03 |
| TATAAAAATAAGCACACACACAAATATAGATTTATT [CACACA_site6558] | 6.98 |
| TATATATATATATTCACACATAAAAATAAAATAAAA [CACACA_site4774] | 8.88 |
| TATCATATATGAAGGTGTACGATTTATTATATAAAT [XGTACX_site7010] | 7.04 |
| AACTATTTTATTATATGTACTTACGAATTTATAAAA [XGTACX_site5262] | 7.04 |
| GAAATGTGATAATATACACACACGCATATATATATA [CACACA_site4332] | 9.04 |
| CATAAGAAAATAAAAACATGCACATAAGAAATATAC [TGCATGCA_site842] | 7.97 |
| AAAAGTAACAAAGCTACACACATTTAAATAAACATA [CACACA_site1421] | 6.94 |
| ATATATCATGCCAAGGGTACAAATGTGTAGTTGAAA [XGTACX_site2820] | 7.16 |
| TATTATATTCTGCTTACACACATATATATATATATA [CACACA_site3060] | 9.32 |
| ATATAAAATACATGGGTGCAATATATTAAACAAATA [GTGCAC_site9421] | 10.8 |

| Sequence | gcPBM binding intensity (ln) |
| --- | --- |
| AATATTCATATGCAGGTGCATTAATTTTTATTAATT | 10.4 |
| CATATAATTTTATGGGTGCATTTTTTTGTAAGACCA | 11.1 |
| AGGTGTCATAGATGCACACAAAAGTAACACGCACCT [CACACA_site4418] | 9.65 |
| TTTTATTTTCGATGATGTACATTAAATTATACAGTA [XGTACX_site6053] | 7.01 |
| GGAAAAAATATATGCACACCCCCCAAAAAAAAAAAA [CACACA_site2222] | 9.73 |
| CAATTAAACAATTAAACATGCAAAATGATATAATAA [TGCATGCA_site240] | 6.79 |
| ATCACAAAATGGAATGTTCTATGATATATATGTATA [XGTACX_negctrl_site460] | 7.02 |
| CGTTATATAATAAAGGTGCATAGATATATCATTATA [GTGCAC_site9774] | 10.5 |
| AATATAATATTATATAGTACATATTTCTTTTATTTT [XGTACX_site22] | 6.82 |
| TTTATCTAAATATGTGTGCACTCGTTAATTTTTTTT | 10.5 |
| ATATATATTATATGCACACTAATAAGACTATTTAAA [CACACA_site3554] | 9.68 |
| ATAGTAATGCATAAATATATATTATATATATATATA [XGTACX_negctrl_site576] | 9.1 |
| GTATATAAATAAATAGTGCATTATTAAAAATAATGT | 9.36 |
| AAAAAATTAACGAGTGCACACATATTTAGATAAAAT [CACACA_site8958] | 10.6 |
| TTATTTATGAGGGTGACACACAAAAGAGTGTTAAGA [CACACA_site277] | 6.75 |
| TTTAAAAAAAATATGTGTACTTAATATTTTCATATA [XGTACX_site7421] | 6.78 |
| ATAATAAAAAAAATTAGTACATATATAAATATAAAT [XGTACX_site1937] | 6.85 |
| ATTATTAAAAATATGGGTACATATTATTGTTATATA [XGTACX_site1958] | 6.89 |
| ATATATATAGAAATATGTACGAAAAAAATATCACAT [XGTACX_site746] | 7.63 |
| AAAATTTCTTTTTTTTGTACATATATAATAATATAT [XGTACX_site7107] | 6.92 |
| TAATTCTAAATAAATGTACACACAAAAATAAATGTA [CACACA_site8509] | 7.02 |

| Sequence | gcPBM binding intensity (ln) |
| --- | --- |
| ATAAATAAATGGTGTTGTACTCTATTATATATATAT [XGTACX_site7835] | 8.66 |
| TTCTTTGCTTTTCAAACACACAAAAGTTATTATATT [CACACA_site521] | 7.22 |
| TACAAAAAAGAAGATATTCAAACAAAAACAAAAAAA [CACACA_negctrl_site1126] | 6.8 |
| GTCCTCATCCACTATGCACACAAAAAAGAAATACAC [CACACA_site9131] | 8.48 |
| GTTAACAAATAATGCACACAAATGGATAAAATTATA [CACACA_site3725] | 7.68 |
| ATAAAAAAAAAATAATGTACTTATATATATATATAT [XGTACX_site8282] | 9.32 |
| GTGTGCAAAAATTGTTGTACATTATATATAAAAAAA [XGTACX_site3246] | 7.79 |
| CATATATGGTTATATACATGCACCATTATATTATTA [TGCATGCA_site520] | 10.3 |
| TGCATAATTAAAAATGGTACACTGTATTTATAATAT [XGTACX_site1575] | 7.13 |
| GATAAATAATAATAAGGTACACATAAAATATTCCTT [XGTACX_site2963] | 6.86 |
| TTTTTTTTTTTTTTATGTACACATCTAAAAAAAAGG [XGTACX_site2067] | 7.43 |
| ATTCGTCACATTTTTTGATATATATATATATATATA [CACACA_negctrl_site1785] | 9.68 |
| ATATATTATGGGTGTGCACACAATATTTATATGTTC [CACACA_site2270] | 8.64 |
| TTTTAACATATAAGTACACACATATAATCAATCATA [CACACA_site2325] | 7.25 |
| TATATTAACAAAATGGTGCAATAATTTCTATATTAT [GTGCAC_site9857] | 10.4 |
| AAATATTACATTTGTTAAATAATATGTTATACATAA [XGTACX_negctrl_site484] | 6.96 |
| TGTATAAAAAACTAATGTACAAATGACAAGATATCT [XGTACX_site4600] | 6.9 |
| ATAATTAAGTTATGTGTGCACTGTTAAAAATAAATG | 10.4 |
| ATATATATATAGTGCACACATATAAAATATATATAA [CACACA_site2745] | 10.3 |
| ATTTATATAAAGAATGTACACACAGAAATGCACCCA [CACACA_site8715] | 11.8 |
| ATATAAAATCAACAAAAAAAAAAAATATATATATAT [XGTACX_negctrl_site251] | 9.03 |

| Sequence | gcPBM binding intensity (ln) |
| --- | --- |
| TTGTTCTTTTGAAAGGTGCAAAAGAAAAATAATTAA | 11.2 |
| AATAATAAAGTGAACACACACATATAATATATATAT [CACACA_site4143] | 8.41 |
| AAACAAAAAATATATACACACTAAACATAAAAAAAA [CACACA_site4185] | 6.86 |
| TAATATATGTATTGCACACCTATAACCATTATTTCT [CACACA_site1498] | 7.06 |
| TTTTAATTTATTTATGCACACATATATAATTACACA [CACACA_site8126] | 7.52 |
| GTAGTGGTTGAATATACACACATATATAAATAAATA [CACACA_site7282] | 7 |
| CGCGCACCCAGACACACACACACACCCATATATATA [CACACA_site2203] | 10.8 |
| ATATGTATAAATATAAATATATATATATATATATAT [CACACA_negctrl_site705] | 9.63 |
| ATAGAACAATTCAGAAGTACATAAAAAGAAAAATTT [XGTACX_site3015] | 6.9 |
| CTATGCATTTATAGTGCATGTAAAATATAAGATAAT [TGCATGCA_site71] | 10.3 |
| TTAAAAGTAAGCAAAGTGCATATAACAAAAGTAAAG | 8.19 |
| AAATAGTTGTTAAAGGTGCACAATATGGATATAAGA | 11.2 |
| TATATATTTATTAAATGTACATAACAAAAATGGTAT [XGTACX_site3577] | 7.41 |
| AAAAAAATTAATAATGTGCACTTTTTAGTATTTTTA [GTGCAC_site9744] | 10.3 |
| TTTTTATAATAAAAAAATATAACTATATTAAGCCAC [CACACA_negctrl_site555] | 7.1 |
| TACATATAAATAATAACACACACCTAGGTACATGGA [CACACA_site838] | 6.89 |
| AAAATTATTTAGTAAGTGCAAAAAAAAAAAAAAAAA | 8.21 |
| AATATATTTATGCTCATGCACTTTTTTTTTTTTTTT [GTGCAC_site9654] | 8.89 |
| ATATATTTTTTTTAGCGTACATGCAAAAAAAAAAAA [XGTACX_site4590] | 7.26 |
| TTTTTAAAATATTTAACACACAATTATAATGCATAA [CACACA_site3932] | 7.23 |
| ATAAATAATAAAAAATGTACACATATAAATATAAAG [XGTACX_site727] | 7.11 |
